43 compounds from PubChem BioAssay AID1362 (SRMLSC, 2008) can be followed below.

As usually defined, the inhibition is the drop in the measured response relative to a control, in per cent.

Among all 190,000 compounds or so, about 4,000 (2.1%) were called active. No stated cut-off is given here; in the data, active means inhibition above about 58%; inactive means the rest, inconclusive results apart; tested in S. cerevisiae. The full list was thinned out, with actives kept by preference.

The assay in a line: growth inhibition of WT strain, primary screen, mitochondrial fusion inhibitor project, WT and mutant strains, chemical genetic (AID 1362). The following applies: mitochondrial fusion phenotypic screen, at 10 µM.
[1] abbreviates: WT strain, growth inhibition, stronger effect = higher value.

For `NS(=O)(=O)c1ccc(NC(=S)Nc2ccc(Br)c(Cl)c2)cc1`, the inhibition is 82.6% (active) under setting [1] and 54.2% (mutant strain inhibition).

In the case of `Cc1cc(C)c(OCCN2CC(C)OC(C)C2)c(Br)c1` (stereo unspecified), the inhibition was 21.8% (inactive) under setting [1] and 42.5% (mutant strain inhibition).

`CN(c1ccccc1)S(=O)(=O)c1cc(C(=O)OCC(=O)N2CCN(C(=O)c3ccco3)CC2)ccc1Cl`: the inhibition under setting [1] is -22.5% (inactive) and the inhibition (mutant strain inhibition) was 9.01%.

As for `C=CCOc1c(CNn2cn[nH]c2=S)cccc1OC`, the inhibition reads like this: under setting [1], -4.69% (inactive); (mutant strain inhibition) -6.27%.

Regarding `Cc1nc2ccccc2cc1C(=O)N/N=C/c1ccc([N+](=O)[O-])cc1`, the inhibition is 65.1% (active) under setting [1] and 20.7% (mutant strain inhibition).

Regarding `Cc1ccc(S(=O)(=O)Cc2cc(-c3ccc(Cl)cc3)no2)cc1`, the inhibition is 17.1% (inactive) under setting [1] and 12.1% (mutant strain inhibition).

On to `O=C(Nc1cccc(O)c1)c1ccc(C(=O)c2ccccc2)o1`, for which the inhibition under setting [1] is -18.9% (inactive) and the inhibition (mutant strain inhibition) is 0.34%.

Regarding `Cc1cc(C)cc(C(=O)NC2C(=O)N3C(C(=O)O)=C(CSc4nnc(C)s4)CSC23)c1` (stereo unspecified), the inhibition runs as follows: under setting [1], 4% (inactive); (mutant strain inhibition) -0.51%.

As to `COc1cccc(-c2nc3cc(C)ccc3o2)c1`, the inhibition was 26.9% (inactive) under setting [1] and 17.7% (mutant strain inhibition).

In the case of `COc1ccc(Cc2n[nH]c(=S)n2NC(=O)Nc2ccc(C)cc2)cc1`, the inhibition runs as follows: under setting [1], -24.4% (inactive); (mutant strain inhibition) 1.23%.

`CCCn1c(=S)[nH]c2ccc(C(F)(F)F)cc21`: the inhibition is 2.77% (inactive) under setting [1] and 12.1% (mutant strain inhibition).

For `COc1cccc(NC(=S)N(Cc2ccc(C)cc2)Cc2ccccn2)c1`, the inhibition by setting is: under setting [1], 4.22% (inactive); (mutant strain inhibition) 20.6%.

As to `CC(=O)c1ccc(Oc2cc(C)nc(-n3nc(C)cc3C)n2)cc1`, the inhibition by setting is: under setting [1], -3.85% (inactive); (mutant strain inhibition) 8.66%.

For `Cc1cccc(NC(=S)Nc2ccc(Cl)c(Cl)c2)c1`, the inhibition is, setting by setting: under setting [1], 83% (active); (mutant strain inhibition) 83%.

Consider `CN(C)CC(O)COc1ccc(C(C)(C)c2ccc(OCC(O)CN(C)C)cc2)cc1` (stereo unspecified), for which the inhibition reads like this: under setting [1], -19.2% (inactive); (mutant strain inhibition) -3.67%.

As for `COc1cc(CNC2CCCCC2)c(Br)cc1OC1CCCC1`, the inhibition is 18.3% (inactive) under setting [1] and 20.6% (mutant strain inhibition).

As for `Cc1ccc(CNC(=O)c2cccnc2Cl)cc1`, the inhibition by setting is: under setting [1], -14.3% (inactive); (mutant strain inhibition) -25.1%.

For the compound `Cc1ccc2nc(NCCCNC(=O)c3cnccn3)c(C#N)cc2c1`, the inhibition was 90.6% (active) under setting [1] and -2.29% (mutant strain inhibition).

For the compound `CC(C)(CNCC(O)c1ccccc1)N1CCOCC1` (stereo unspecified), the inhibition was 64% (active) under setting [1] and 5.08% (mutant strain inhibition).

On to `Cc1ccc2cc(C#N)c(NCCNC(=S)NCCCN3CCOCC3)nc2c1`, for which the inhibition was 10.9% (inactive) under setting [1] and 3.33% (mutant strain inhibition).

As for `CNC(=O)CN1C(=O)c2ccccc2S1(=O)=O`, the inhibition runs as follows: under setting [1], 12.2% (inactive); (mutant strain inhibition) -7.85%.

As for `CCc1cccc2c(=O)c(C(=O)NCCCOC)c[nH]c12`, the inhibition reads like this: under setting [1], 4.61% (inactive); (mutant strain inhibition) 8.59%.

With `Cc1cc(OCCOc2cccc3cccnc23)c(C)cc1Cl`, the inhibition was 14.6% (inactive) under setting [1] and 20.4% (mutant strain inhibition).

On to `c1ccc(-c2cn3c(n2)CCc2ccc4cccnc4c2-3)cc1`, for which the inhibition by setting is: under setting [1], 67.5% (active); (mutant strain inhibition) 4.75%.

As to `O=C(CN1CCCCC1)Nc1ccccc1Cl`, the inhibition is, setting by setting: under setting [1], -11.8% (inactive); (mutant strain inhibition) 3.7%.

With `Cn1ccc(=NC=C(C#N)C#N)c2ccccc21`, the inhibition under setting [1] is -8.61% (inactive) and the inhibition (mutant strain inhibition) is 4.44%.

For `Cc1ccc(Cn2c(NC(=O)c3ccco3)nc3ccccc32)cc1`, the inhibition runs as follows: under setting [1], 92.4% (active); (mutant strain inhibition) -2.81%.

For the compound `Cc1cccc(NC(=S)Nc2ccc(Br)cc2)c1`, the inhibition is, setting by setting: under setting [1], -2.23% (inactive); (mutant strain inhibition) -3.76%.

For the compound `CCc1[nH]nc(C(=O)N2CCCC(CNS(=O)(=O)c3cccs3)C2)c1C` (stereo unspecified), the inhibition runs as follows: under setting [1], -19% (inactive); (mutant strain inhibition) 4.29%.

Turning to `Cn1nnnc1SCC(=O)NNC(=O)c1ccc(Br)cc1`, the inhibition is -19.9% (inactive) under setting [1] and 0.05% (mutant strain inhibition).

Consider `Cc1ccc(Sc2cc(N3CCOCC3)nc(-c3ccccc3)n2)cc1`, for which the inhibition is -0.33% (inactive) under setting [1] and 3.68% (mutant strain inhibition).

Regarding `CCN(CC)CCOC(=O)c1ccc(NC(=O)CNC(=O)c2ccccc2)cc1`, the inhibition reads like this: under setting [1], 19.4% (inactive); (mutant strain inhibition) 15.8%.

`CNC(=S)N/N=C/c1cn(Cc2ccc(C)cc2)c2ccccc12`: the inhibition under setting [1] is 74.4% (active) and the inhibition (mutant strain inhibition) was determined as 61.2%.

As for `CC(C)Cn1c(N)c(C(=O)NCc2cccs2)c2nc3ccccc3nc21`, the inhibition was 3.94% (inactive) under setting [1] and 7% (mutant strain inhibition).

Take `COc1ccc(OC)c(Cc2nnc(CCC(=O)NC3CCCC3)o2)c1`: the inhibition is, setting by setting: under setting [1], -6.11% (inactive); (mutant strain inhibition) 1.25%.

Take `Clc1ncn(CCOc2ccccc2)c1Cl`: the inhibition by setting is: under setting [1], -14.3% (inactive); (mutant strain inhibition) -12.6%.

Regarding `Cc1ccccc1NC(=S)N(CCCN1CCOCC1)Cc1cccs1`, the inhibition reads like this: under setting [1], 20.9% (inactive); (mutant strain inhibition) -3.99%.

With `CN(CCOc1ccc(Br)cc1)CC(=O)Nc1cccc(S(=O)(=O)NC2=NCCC2)c1`, the inhibition was -4.79% (inactive) under setting [1] and -2.03% (mutant strain inhibition).

Consider `CSc1cccc(NC(=S)N(C(C)C)C(C)c2ccccn2)c1` (stereo unspecified), for which the inhibition was 31.2% (inactive) under setting [1] and 20.5% (mutant strain inhibition).

As for `O=c1cc(N2CCCCC2)c(-c2ccccc2)nn1Cc1cccc(F)c1`, the inhibition by setting is: under setting [1], 87.9% (active); (mutant strain inhibition) 46.3%.

For `CC/C(=N\NC(=S)NC(C)C)c1ccc(OC(F)F)cc1`, the inhibition was 32% (inactive) under setting [1] and 43.5% (mutant strain inhibition).

In the case of `Cc1cccc(C2=N/C(=C/c3cccs3)C(=O)O2)c1`, the inhibition is, setting by setting: under setting [1], -7.49% (inactive); (mutant strain inhibition) 9.32%.

On to `COc1ccc(C(=O)CSc2nnc(-c3ccco3)o2)cc1`, for which the inhibition by setting is: under setting [1], -6.52% (inactive); (mutant strain inhibition) -35.3%.
